# DT40 TDP1 CPT – qHTS for Inhibitors of human tyrosyl-DNA phosphodiesterase 1 (TDP1): qHTS in cells in presence of CPT. Potency, µM (top dose mostly 46.2 µM), for inactives: at the top dose activity change, negative = growth inhibition, usual class: inhibitors. chicken DT40 Tdp1-/-;hTDP1 cells + 20 nM CPT, ATP luminescence, 48 h. 420,000 compounds, 12% hits; note: potency is the fitted concentration of half-maximal effect; nearly all actives have a fitted effect of over 55% in size
#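 Cell growth measured by CellTiter-Glo luminescence after a minimum 48 h, 37 C compound exposure with 20 nM CPT in Tdp1-knockout DT40 cells stably expressing hTDP1, seeded 400/well; qHTS titration format.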
# HT1080 IDH1KD tx – qHTS for induction of synthetic lethality in tumor cells producing 2HG: qHTS for the HT-1080-IDH1KD cell line; HT-1080 IDH1 knockdown viability, ATP luminescence, 48 h; Potency, µM (highest dose often 46.1 µM), for inactives: at the top dose activity, negative = toxicity, actives largely listed as cytotoxic; 360,000 compounds, 2% hits; AID 686971, 2013;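 note: potency is the fitted concentration of half-maximal effect; 0% = DMSO wells and -100% = cell-free medium wells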
#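 Assay cells: HT-1080 with IDH1 knockdown, 750 per well, RPMI/5% FBS. Exposure: 48 h at 37 °C following 2 h pre-incubation. Read: CellTiter-Glo luminescence; fitted concentration-response, curve class assigned.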
# IL-1B inflam inh – qHTS for Inhibitors of Inflammasome Signaling: IL-1-beta AlphaLISA Primary Screen | THP-1 LPS/ATP IL-1B secretion, AlphaLISA, 16 h; hits give low values | 360,000 compounds, 4.7% hits | activity change, % at 57.5 µM; in the data active = activity change below about -50%; inconclusive = mostly about -30% to -49%
#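 THP-1 cells pretreated 1 hr with compounds (up to 57.5 uM final), then stimulated with LPS (250 ng/mL final) plus ATP (1.25 mM final); secreted IL-1B measured by AlphaLISA after 16 hr, decreased signal indicating inhibition.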
# TDP1 cell noCPT – qHTS for Inhibitors of human tyrosyl-DNA phosphodiesterase 1 (TDP1): qHTS in cells in absence of CPT; DT40 Tdp1-/- hTDP1 cells, no CPT, ATP luminescence, 48 h; Potency, µM (titrated, usually from 46.2 µM), inactives show at the top dose activity change, negative = growth inhibition, usual class: inhibitors; 420,000 compounds, 15% hits; note: potency is the fitted concentration of half-maximal effect; nearly all actives have a fitted effect of over 55% in size
#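 Growth of hTDP1-complemented DT40 Tdp1-knockout cells is measured by ATP luminescence after at least 48 hr compound exposure at 37 °C, with DMSO substituting for the 20 nM CPT used in the parallel screen.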
# HT1080-NT tox – qHTS for induction of synthetic lethality in tumor cells producing 2HG: qHTS for the HT-1080-NT fibrosarcoma cell line. HT-1080-NT fibrosarcoma viability, CellTiter-Glo ATP luminescence, 48 h. Potency, µM (titrated, usually from 46.1 µM), without a hit: at the highest dose activity, negative = less viability, most hits filed as cytotoxic. 360,000 compounds, 1.6% hits. AID 686970, 2013;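 note: NT is the 2HG producing partner of a matched IDH1 knockdown line; potency is the fitted concentration of half-maximal effect; 0% = DMSO-treated cells and -100% = media-only wells without cells; nearly all actives have a fitted effect of over 55% in size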
#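 Read-out is CellTiter-Glo luminescence after 10 minutes at room temperature, following 48 hours' compound treatment of HT-1080-NT cells (750 cells/well, RPMI, 5% FBS, 37 degrees C).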
# * marks the source's active call; other numbers are inactive results; ? = inconclusive; nt = no result shown; [ ] = another dose, or the depositor's remark. Shown are actives, neighbours in structure and some others; about 19% of the full set was active somewhere. Unless noted, calls come from the whole dose curve; as a rule, active = well fitted curve in the direction sought with a large enough effect; inconclusive = small, poorly fitted or top-dose-only effect, or another doubt; inactive = no such curve, though single readings can be large; an effect the other way counts as inactive or inconclusive. Unless noted, % is set by controls: 0 for no effect and ±100 for the full control effect.
SMILES,DT40 TDP1 CPT,HT1080 IDH1KD tx,IL-1B inflam inh,TDP1 cell noCPT,HT1080-NT tox
COc1cccc2cc(-c3nc4ccccc4o3)c(=O)oc12,14%,0%,25,-19%,-1%
Cc1c(NC(=O)Nc2cccc(C#N)c2)c(=O)n(-c2ccccc2)n1C,5%,4%,0,5%,6%
Cc1cc(NC(=O)/C=C/c2ccccc2Cl)n(-c2nc3ccccc3[nH]2)n1,?,-26%,-6,10µM*,?
COc1cc(/C=C(\C#N)C(=O)NCCc2ccccc2)cc(OC)c1O,-25%,-19%,7,?,-26%
O=C1/C(=C/c2ccccc2)SC(=S)N1CC(=O)N1CCCCC1c1cccnc1 (configuration not stated),15µM*,-29%,-24,16µM*,-2%
COc1ccccc1NC(=O)N1CCc2[nH]c3ccc(Cl)cc3c2C1,21µM*,?,nt,?,?
COc1ccc(CN2CCC3(CCC(CNC(=O)c4ccnn4C)O3)CC2)c(C)c1C (configuration not stated),-29%,nt,nt,?,nt
Cc1ccc(CNC(=O)CCSCc2cccc(F)c2)cc1,-18%,8%,9,9%,9%
CSc1ncc(C(=O)N2CCN(c3cccc(Cl)c3)CC2)c(C)n1,?,nt,nt,16µM*,nt
CN1CCN(c2ccc(Cl)cc2NC(=O)c2nn(-c3ccccc3)c(=O)c3ccccc23)CC1,?,-4%,-18,9.2µM*,-6%
Cc1ccc(CCNC(=O)C2CCCN(c3ncnc4c3nc3n4CCCCC3)C2)cc1 (configuration not stated),?,10%,16,-19%,-1%
NC(=O)c1ccccc1NC(=O)Nc1cccc(Cl)c1,12µM*,-2%,-1,?,1%
O=C(CCn1nnc(-c2cccs2)n1)NC1CCCCC1,-8%,-2%,21,-10%,14%
CC1CCc2sc(C(=O)NN)cc2C1 (configuration not stated),2%,-7%,-12,-2%,-14%
Cc1nn(-c2ccccc2)c(N)c1Sc1ccc([N+](=O)[O-])cc1,?,-11%,?,15µM*,-1%
CCOC(=O)Cc1ccc(Nc2nc3cc(-c4sccc4C)sc3c(=O)n2C)cc1,2.9µM*,4.6µM*,0,3.7µM*,8.2µM*
CCOC(=O)C1=C(C)N(C)C(C)=C(C(=O)OCC)C1c1ccc(C(=O)OC)cc1,?,-20%,?,15µM*,-4%
COc1ccccc1NC(=O)N1CCOc2ccccc21,-35%,nt,nt,-13%,nt
O=C1[C@H]2CCCC[C@H]2C(=O)N1CCCCN1CCN(c2nsc3ccccc23)CC1,21µM*,?,-65*,13µM*,23µM*
O=C(Oc1cccc(NC(=O)c2ccco2)c1)c1cccc(S(=O)(=O)N2CCCCC2)c1,-4%,-8%,37,-22%,2%
COC(=O)[C@H]1C[C@@]2(O)CN(S(=O)(=O)c3ccc(C)cc3)C[C@@]2(OC(=O)NCc2ccco2)C[C@H]1C(=O)OC,-17%,0%,-21,-22%,1%
O=C(Nc1ccc(Br)cc1Cl)c1ccc2c(=O)n3c(nc2c1)CCC3,21µM*,?,-8,18µM*,-6%
CCNC(=O)C1(C)CCN(C(=O)c2ccccc2OC)C1 (configuration not stated),-7%,15%,22,-23%,27%
CN(Cc1ccc(C#CCCO)cc1)CC1CCCN(CCc2ccc(Cl)cc2)C1 (configuration not stated),18µM*,?,-29,15µM*,26µM*
CN1CCC(Oc2ccccc2Sc2ccc(C(F)(F)F)cc2)CC1,?,-5%,16,?,-4%
COc1cc(-c2cc(C(=O)Nc3ccncc3)c3ccccc3n2)cc(OC)c1OC,2.9µM*,-1%,-50*,1.3µM*,1%[9.24 µM]

# Bioassay records: PubChem, National Center for Advancing Translational Sciences (NCATS)
